Among all 2,300 compounds or so, about 1,000 (43%) were called active. The set was probably picked from earlier hits. Not all results are given here. A number with no mark means an inactive call.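 How the source made its calls: active means compounds inhibiting the enzyme by at least 50% at 15 µM in any one of the replicates; inactive means the rest.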

Experimental findings from PubChem BioAssay AID624325 (Sanford-Burnham Center for Chemical Genomics, 2012) are described below.

For the test, the target named is Fatty acid synthase (Homo sapiens) (UniProt P49327). Description: FAS thioesterase domain inhibitors, confirmation, biochemical, fluorescence intensity, single concentration (AID 624325).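 Further: 0% = enzyme with DMSO only and 100% = wells lacking enzyme.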 Particulars: recombinant FAS-TE, OMFH fluorogenic substrate, at 15 µM, stronger effect = higher value.
Fatty acid synthase (Homo sapiens), sequence (P49327 whole entry, looked up, the tested form may be a part): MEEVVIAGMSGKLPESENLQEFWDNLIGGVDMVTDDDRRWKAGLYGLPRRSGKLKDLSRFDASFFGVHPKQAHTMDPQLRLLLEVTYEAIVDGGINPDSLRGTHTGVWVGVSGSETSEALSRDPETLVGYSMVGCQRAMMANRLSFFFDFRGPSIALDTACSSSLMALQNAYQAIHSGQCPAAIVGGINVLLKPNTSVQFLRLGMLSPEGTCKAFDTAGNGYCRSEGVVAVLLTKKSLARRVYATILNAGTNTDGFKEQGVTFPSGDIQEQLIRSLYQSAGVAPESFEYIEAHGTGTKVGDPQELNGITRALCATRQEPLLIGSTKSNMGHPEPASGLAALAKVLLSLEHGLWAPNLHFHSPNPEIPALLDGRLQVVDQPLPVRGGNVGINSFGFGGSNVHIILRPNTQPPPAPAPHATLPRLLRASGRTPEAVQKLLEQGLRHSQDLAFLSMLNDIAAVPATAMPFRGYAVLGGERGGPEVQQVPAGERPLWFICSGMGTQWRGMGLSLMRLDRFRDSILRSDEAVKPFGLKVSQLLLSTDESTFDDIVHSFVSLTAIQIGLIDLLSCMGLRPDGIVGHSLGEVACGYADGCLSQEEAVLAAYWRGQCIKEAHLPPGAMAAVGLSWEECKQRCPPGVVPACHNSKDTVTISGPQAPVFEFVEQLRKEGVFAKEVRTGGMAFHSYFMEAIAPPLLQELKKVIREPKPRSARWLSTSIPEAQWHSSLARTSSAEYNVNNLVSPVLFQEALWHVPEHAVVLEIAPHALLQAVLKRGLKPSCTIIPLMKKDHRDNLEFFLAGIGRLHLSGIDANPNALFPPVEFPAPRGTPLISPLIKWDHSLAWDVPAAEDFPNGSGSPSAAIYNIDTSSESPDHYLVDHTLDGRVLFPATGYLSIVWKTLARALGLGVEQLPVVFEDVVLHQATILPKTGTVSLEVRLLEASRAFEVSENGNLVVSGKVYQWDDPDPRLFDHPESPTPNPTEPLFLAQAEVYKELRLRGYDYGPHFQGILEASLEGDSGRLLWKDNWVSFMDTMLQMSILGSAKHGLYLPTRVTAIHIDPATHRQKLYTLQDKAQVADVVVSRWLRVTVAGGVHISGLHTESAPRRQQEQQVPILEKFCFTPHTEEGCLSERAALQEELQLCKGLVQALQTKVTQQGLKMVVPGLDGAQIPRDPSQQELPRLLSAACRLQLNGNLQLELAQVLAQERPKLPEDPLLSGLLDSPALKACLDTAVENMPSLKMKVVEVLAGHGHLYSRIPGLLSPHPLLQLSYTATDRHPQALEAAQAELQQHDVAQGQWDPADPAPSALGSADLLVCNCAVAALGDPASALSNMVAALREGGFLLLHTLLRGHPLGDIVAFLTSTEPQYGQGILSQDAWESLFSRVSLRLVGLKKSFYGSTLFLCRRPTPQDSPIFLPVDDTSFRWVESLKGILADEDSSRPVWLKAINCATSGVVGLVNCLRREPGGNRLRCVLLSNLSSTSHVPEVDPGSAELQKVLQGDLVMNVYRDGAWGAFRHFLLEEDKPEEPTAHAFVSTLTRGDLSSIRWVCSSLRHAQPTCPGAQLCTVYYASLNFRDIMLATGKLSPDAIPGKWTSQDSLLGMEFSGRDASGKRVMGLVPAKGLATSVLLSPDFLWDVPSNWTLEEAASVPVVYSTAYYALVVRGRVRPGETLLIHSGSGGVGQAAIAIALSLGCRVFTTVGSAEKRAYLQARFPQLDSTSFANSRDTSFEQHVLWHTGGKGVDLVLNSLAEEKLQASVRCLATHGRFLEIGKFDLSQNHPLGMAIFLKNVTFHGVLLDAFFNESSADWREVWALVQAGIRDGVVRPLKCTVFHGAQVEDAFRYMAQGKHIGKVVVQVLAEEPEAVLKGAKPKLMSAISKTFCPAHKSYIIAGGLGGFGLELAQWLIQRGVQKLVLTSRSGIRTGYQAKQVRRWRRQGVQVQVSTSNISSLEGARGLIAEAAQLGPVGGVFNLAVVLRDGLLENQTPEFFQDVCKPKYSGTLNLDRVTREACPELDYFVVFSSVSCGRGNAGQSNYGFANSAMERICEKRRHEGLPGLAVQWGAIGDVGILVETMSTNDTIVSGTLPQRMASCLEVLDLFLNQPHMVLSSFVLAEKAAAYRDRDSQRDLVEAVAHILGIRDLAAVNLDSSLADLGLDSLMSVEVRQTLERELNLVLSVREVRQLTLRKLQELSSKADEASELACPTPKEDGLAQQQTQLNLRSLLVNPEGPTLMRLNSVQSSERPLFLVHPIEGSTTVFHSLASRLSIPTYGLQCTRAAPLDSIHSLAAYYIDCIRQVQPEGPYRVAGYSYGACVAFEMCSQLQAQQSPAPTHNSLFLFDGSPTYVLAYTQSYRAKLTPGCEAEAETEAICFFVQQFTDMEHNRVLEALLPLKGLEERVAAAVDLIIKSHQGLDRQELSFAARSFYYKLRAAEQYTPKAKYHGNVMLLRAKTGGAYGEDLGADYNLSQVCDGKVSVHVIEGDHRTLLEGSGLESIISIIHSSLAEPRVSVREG
A word on the inhibition: it is the change of the read-out against control, counted positive when it falls. Turning to `CCOC(=O)[C@]12Cc3ccccc3[C@H]1N(C1CCCCC1)C(=O)c1cc(OC)ccc12`, the inhibition was 53% (active).
Then `COc1ccc(-n2nnnc2C(c2cccc3ccccc23)N2CCC(n3c(=O)[nH]c4ccccc43)CC2)cc1` (stereo not drawn), with 34.4%; and `COc1cccc(C(c2nnnn2-c2ccc3c(c2)OCCO3)N2CCC3(CC2)C(=O)NCN3c2ccccc2)c1OC` (stereo not drawn), with 8.72%.
